Source: PubChem BioAssay
hNpr1 antagonist: blocks ANP-stimulated signaling of human Npr1 receptor; P16066; actives 1.6% (n = 76,000); Potency, µM (top dose mostly 46.3 µM), for inactives: at the top dose activity change, negative = inhibition, most hits filed as inhibitors; HEK293 hNpr1 GloSensor cGMP, ANP-stimulated luminescence; calls by dose curve; also: nearly all actives have a fitted effect of over 60% in size
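Compound pre-incubated 30 min at room temperature on GloSensor-loaded HEK293 cells stably carrying hNpr1 and the pGS-40F cGMP biosensor. Stimulation uses hNppA at 0.1 nM final; luminescence is taken at baseline and 20 min post-agonist.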
HEK cytotox: kills HEK 293 cells; HEK 293 viability, ATP luminescence (CellTiter-Glo), 48-72 h; Potency, µM (titrated, usually from 115 µM), for the others: at the top dose activity change, negative = cytotoxicity, most hits filed as inhibitors; actives 6.6% (n = 94,000); AID 1345083; also: nearly all actives have a fitted effect of over 60% in size
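Cytotoxicity was scored by loss of ATP-coupled luminescence (CellTiter-Glo) in HEK 293 cells. Compound treatment ran 48 or 72 hr at 37 degree Celsius, 5% CO2, 95% humidity.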
GPT2 inh: GPT2 alanine aminotransferase inhibition; Q8TD30; Recombinant GPT2, coupled pyruvate oxidase/HRP Amplex Red fluorescence; Potency, µM (titrated, usually from 57.7 µM), inactives show top-dose activity change, negative = inhibition, hits mostly inhibitors; actives 0.25% (n = 100,000); AID 1671188; also: nearly all actives have a fitted effect of over 60% in size
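Fluorescence of coupled pyruvate oxidase/HRP/Amplex Red system (50uM Amplex, 30 min, dark) reports pyruvate formed by GPT2. Enzyme reaction: 10ng/uL GPT2, 2mM L-alanine, 250uM a-KG, 30 min room temperature, pH 7.5; 50uM AOA control.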
NIH3T3 tox: NIH 3T3 cell cytotoxicity; actives 4.3% (n = 94,000); NIH 3T3 viability, CellTiter-Glo ATP luminescence, 48-72 h; Potency, µM (highest dose often 96.7 µM), inactives show top-dose activity change, negative = cytotoxicity, actives largely listed as inhibitors; also: nearly all actives have a fitted effect of over 55% in size
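ATP-dependent luminescence (CellTiter-Glo) served as the viability signal for NIH 3T3 cells treated with compound for 48 or 72 hr at 37 °C.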
Luciferase inh: blocks purified firefly luciferase enzyme activity; actives 2.5% (n = 76,000); purified P. pyralis luciferase, luminescence, biochemical; P08659; Potency, µM (highest dose often 115 µM), most hits filed as inhibitors; also: nearly all actives have a fitted effect of over 65% in size
Target sequence (P08659 whole entry, looked up): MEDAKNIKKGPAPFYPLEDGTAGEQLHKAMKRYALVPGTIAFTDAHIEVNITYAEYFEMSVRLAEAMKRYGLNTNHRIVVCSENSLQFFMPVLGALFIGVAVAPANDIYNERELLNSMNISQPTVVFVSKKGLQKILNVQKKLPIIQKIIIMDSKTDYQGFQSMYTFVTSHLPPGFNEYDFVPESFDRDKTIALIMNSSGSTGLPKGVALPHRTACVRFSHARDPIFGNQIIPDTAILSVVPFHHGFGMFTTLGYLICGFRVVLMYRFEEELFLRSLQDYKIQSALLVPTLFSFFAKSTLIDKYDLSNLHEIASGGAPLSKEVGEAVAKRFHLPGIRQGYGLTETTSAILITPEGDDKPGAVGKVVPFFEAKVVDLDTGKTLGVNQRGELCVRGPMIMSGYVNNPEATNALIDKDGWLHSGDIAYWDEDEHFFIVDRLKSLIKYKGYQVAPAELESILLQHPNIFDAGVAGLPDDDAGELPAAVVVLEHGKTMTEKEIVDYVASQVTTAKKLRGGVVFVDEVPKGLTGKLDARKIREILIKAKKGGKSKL
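Luminescence read by CCD imager after adding enzyme (10nM final) to wells holding compound, titrated in qHTS. Substrates 10uM each D-luciferin and ATP; buffer 50mM Tris acetate pH 7.5, 10mM Mg acetate, Tween-20, BSA.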
The depositor's hits bear a star; i = inactive; ? = inconclusive; . = not tested or not shown; ! = not confirmed by another sample; [ ] = another dose, or the depositor's remark. Shown are actives, neighbours in structure and some others; about 10% of the full set was active somewhere. Unless noted, calls follow the shape of the dose curve; as a rule, active = well fitted curve in the direction sought with a large enough effect; inconclusive = small, poorly fitted or top-dose-only effect, or another doubt; inactive = no such curve, though single readings can be large; an effect the other way counts as inactive or inconclusive. % is scaled to controls: 0 for no effect and ±100 for the full control effect; potency is read from the fitted curve at half-maximal effect.

SMILES | hNpr1 antagonist | HEK cytotox | GPT2 inh | NIH3T3 tox | Luciferase inh
O=C(NCCc1cccs1)c1cccc2c1CCN2C(=O)Nc1ccccc1 | -20% | ? | i | ? | 16µM*
O=C1Nc2ccccc2CC12CCN(Cc1ccc(F)cc1)C2 (centres undefined) | 0%[70.6 µM] | 71µM* | i | -24%[138 µM] | i
Cc1nn2c(c1-c1cccnc1N1CCOCC1)N(CC1CC1)CCC2 | -5%[70.6 µM] | ? | -2%[88.5 µM] | 40µM* | i
Cc1cc(C)n(CCC(=O)N2CCC(Cc3noc(-c4ccccc4)n3)C2)n1 (centres undefined) | . | ? | i | ? | .
CCNC(=O)N[C@@H]1C=C[C@@H](c2c(C)nn(-c3ccc(OC)cc3)c2C)C1 | 10µM* | ? | 1%[88.5 µM] | 50µM* | ?
Cc1cc(C)n(CCc2c(-c3ccccc3)ncn2CCCc2cccnc2)n1 | 0% | 1% | 1%[11.5 µM] | 50µM* | i
COc1ccc(-c2cc(N3CCCN(C(=O)c4ccc(Br)cc4)CC3)n[nH]2)cc1 | -6% | ? | -10% | ? | i
COC(=O)C1=C(C)N=C2SC=C(CC(=O)NCC3CCCO3)N2C1c1cc(OC)ccc1OC (centres undefined) | -4% | -11% | i | -14% | i
CC1(C(=O)NC2CCOCC2)COCc2cnc(Nc3ccccc3)nc21 (centres undefined) | 0%[70.6 µM] | -22%[172 µM] | i | ? | i
O=C(Cc1c(F)cccc1Cl)N1CCC(c2noc(COc3ccc(F)cc3)n2)CC1 | ? | 89µM* | i | ? | i
CC(C)N(Cc1cnn(C)c1)Cc1cn(Cc2ccccc2)nc1-c1ccc2c(c1)OCO2 | 6% | -18% | i | -6% | i
COc1ccc(CN2CCC3(CC2)OC(=O)N(Cc2ccccc2C#N)C3(C)c2ccccc2)cc1O (centres undefined) | -19% | 45µM* | -1% | ? | i
COc1ccc(-c2nnc(C[C@@H]3C[C@@H](C(C)C)[C@H](CN(C)CCC#N)C=C3C)o2)cc1 | ? | 63µM* | ? | 89µM* | i
C=C[C@H]1[C@H](O[C@@H]2O[C@H](CO)[C@@H](O)[C@H](O)[C@H]2O)OC=C(C(=O)OC)[C@H]1C[C@@H]1c2cc(O)c(O)cc2CCN1C(C)=O | . | . | 3.2µM* | . | .
Cn1ccc(NC(=O)[C@@H]2C[C@@H](c3ccc(F)cc3)N(CCOc3ccccc3)C2)n1 | -29%[70.6 µM] | ? | -6%[88.5 µM] | ? | i
CC(C)c1ccc(NC(=O)c2ccc3c(c2)N(C)C2CCCN2C3=O)cc1 (centres undefined) | -15% | 45µM* | i | ? | 16µM*
N#Cc1ccc(C(=O)N[C@@H]2CN(Cc3ccccc3)C[C@H]2CO)cc1 | 2% | ? | 3% | 14µM* | i
COc1ccc2c(c1)OCC(CNC(=O)c1cc(-c3ccncc3)n[nH]1)C2 (centres undefined) | -9% | ? | 1% | ? | i
Cc1noc2c(N3CCOCC3)cc(-c3cccnc3)nc12 | 10%[70.6 µM] | -19%[172 µM] | 2%[88.5 µM] | ? | i
COc1cccc(-c2ccnc(-c3nnc(C)n3C3CCCCC3)c2)c1 | 0%[70.6 µM] | 71µM* | i | 89µM* | i
O=C(NC1CC1)c1cc(C2CC2)nc2c1c(C1CCCN1)nn2-c1ccccc1 (centres undefined) | . | 79µM* | i | 32µM* | .
CN(C)c1ncc2c(n1)C(C)(C(=O)NCc1cccc(F)c1)CCC2 (centres undefined) | -2%[70.6 µM] | ? | -3%[88.5 µM] | ? | i
Oc1ccccc1-c1cnc2n[nH]c(-c3ccc4c(c3)OCO4)c2n1 | -19%[70.6 µM] | ? | -8%[88.5 µM] | ? | ?
Cc1ccc(C(=O)N2CCN(Cc3ccccc3-c3ccc(C)c(Cl)c3)CC2)cc1 | . | 40µM* | 4% | ? | .
Cc1ccc(C(=O)N2CCC(c3n[nH]c(=O)n3-c3ccc(C)cc3)CC2)cc1 | -20% | 9% | i | ? | i
SMILES | hNpr1 antagonist | HEK cytotox | GPT2 inh | NIH3T3 tox | Luciferase inh
CCCn1ncc(N2CCC(C(=O)N3CCN(CC(=O)NCc4ccccc4)CC3)CC2)cc1=O | . | ? | 4% | -20% | .
CN(C)C(=O)c1ccc(-c2ncc3c(n2)OCCN(Cc2ccc(F)cc2F)C3=O)cc1 | -8%[70.6 µM] | ? | ? | -29%[138 µM] | 45µM*
O=C(NC1CCN(Cc2cccc(-c3ccc(F)cc3F)c2)CC1)c1cccc(Cl)c1 | . | 22µM*! | . | 16µM* | .
COc1ccccc1-c1ccc(C(=O)N2CCC(C(=O)N3CCC(c4ccccc4)CC3)CC2)cc1 | . | ? | i | ? | .
CCCCOc1ccc(C(=O)CCN2CCCCC2)cc1 | . | . | i | . | .
CCN(Cc1ccccc1)c1ncncc1-c1nc(-c2ccccc2)no1 | -24% | 79µM* | -5% | ? | i
O=C(Nc1ccc(F)cc1)C1CCCN(Cc2cccc(-c3cccs3)c2)C1 (centres undefined) | . | 40µM* | . | ? | .
O[C@H]1CC[C@@H](Cc2cc(-c3ccccc3)on2)O[C@@H]1CNC1CCCCC1 | -22%[70.6 µM] | 100µM* | i | ? | i
Cc1ccccc1Cn1cc(C(=O)N2CCN(C3CCCCC3)C(=O)C2)nn1 | -5% | ? | ? | -23% | i
O=C(c1ccc(Cl)s1)N1CCC2(CC1)CN(c1ccncn1)CC2CO (centres undefined) | ? | 50µM* | i | ? | i
COc1ccc(-c2cn3cc(C(=O)NCC4CC4)nc3s2)cc1 | . | 63µM* | i | 50µM* | .
CC(C)(C)CN1CCOC[C@H]1c1ncc(-c2ccc(Cl)cc2)[nH]1 | -18%[70.6 µM] | 79µM* | -14%[88.5 µM] | 89µM* | i
Cc1cccc(CN2CCCC(O)(CNCC(C)(C)C)C2=O)c1 (centres undefined) | 5% | -21% | -12% | -21% | i
O=C(c1nc2c(o1)CCN(Cc1cc(F)ccc1F)CC2)N1CCOCC1 | 1%[70.6 µM] | ? | 4%[88.5 µM] | -22%[138 µM] | i
CC#CCn1cc2c3c(cccc31)[C@H](CC(C)C)N[C@H](C(=O)NCCN(C)C)C2 | -11%[70.6 µM] | 28µM* | -28%[88.5 µM] | 40µM* | i
O=C1NC(=NC2CCCCC2)C2(CCN(Cc3ccccc3)C2)N1c1cc(F)cc(F)c1 (centres undefined) | . | ? | i | 32µM* | .
O=C(NCc1cccs1)c1nc2sccn2c1-c1cccc(C(F)(F)F)c1 | . | ? | 3% | ? | .
COc1ccc(CN2CCCC3(Cc4ccccc4CNC3=O)C2)cc1F (centres undefined) | . | -21% | i | ? | .
COc1ccc(C2(C(=O)NC3CCCc4c3[nH]c3c(Cl)cccc43)CCOCC2)cc1 (centres undefined) | ? | 45µM* | i | 22µM* | i
CCN(CC)C(=O)c1cccc2c1CCN2C(=O)Nc1cccc(C)c1 | -15% | ? | i | ? | i
CCOc1ccccc1NC(=O)c1cc2c(N3CCSCC3)nc(C)cn2n1 | -4% | 35µM* | -4% | ? | i
